What all share (assay): PBM binding z-score (relative to random genomic background probes); higher = stronger binding; sequences stand for … in GC…GCGATTGACAGCGTAGAATGAAGG
Assay [1] deals with PPARg:RXRa DBDmut IVT, anti-RXR (DBD mutation: RXRa K156A/R161A, NR concentration 270 nM, RXRa partner concentration 90 nM). Put shortly: (§1)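 Binding buffer was PBS pH 7.4 with 2% milk, 0.02% Triton X-100, 1 mM DTT, 0.2 mg/mL BSA and 0.4 mg/ml salmon testes DNA. In it, ligand-free nuclear receptor dimers were incubated 1 h on custom Agilent 4×180K protein-binding microarrays carrying double-stranded probes. Antibodies against each partner (one per run) detected binding, and z-scores were calculated against random background probes after regression normalization of scanned fluorescence.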

In assay [2] the test system is PPARg:RXRa IVT, anti-PPARg (NR concentration 270 nM, RXRa partner concentration 90 nM). In short, it runs like this:
as §1

For assay [3], the system named is PPARg DBDmut:RXRa IVT, anti-PPARg (DBD mutation: PPARg1 K132A/R137A, NR concentration 270 nM, RXRa partner concentration 90 nM). In short, it runs like this:
as §1

Assay [4] concerns PPARg DBDmut IVT, anti-PPARg (DBD mutation: PPARg1 K132A/R137A, NR concentration 270 nM). Put shortly: as §1
For assay [5], the system named is PPARg homodimer (NR concentration 180 nM). In short, it runs like this:
as §1

In assay [6] the test system is PXR:RXRa (NR concentration 270 nM, RXRa partner concentration 90 nM). In short, it runs like this:
as §1

The test system of assay [7] is PXR homodimer (NR concentration 270 nM). Put shortly:
as §1

The test system of assay [8] is RARa:RXR (NR concentration 270 nM, RXRa partner concentration 90 nM). In short, it runs like this: as §1
Assay [9] has as its system RARa homodimer (NR concentration 270 nM). Put shortly: as §1
Assay [10] relates to RARb:RXRa (NR concentration 270 nM, RXRa partner concentration 90 nM). In short, it runs like this:
as §1

In assay [11] the test system is RARb homodimer (NR concentration 270 nM). Put shortly:
as §1

Assay [12] has as its system RARg:RXRa (NR concentration 270 nM, RXRa partner concentration 90 nM). In short, it runs like this: as §1
Assay [13] relates to RARg homodimer (NR concentration 270 nM). In short, it runs like this:
as §1

For assay [14], the system named is RXRa DBDmut IVT, anti-RXR (DBD mutation: RXRa K156A/R161A, NR concentration 90 nM). In short, it runs like this:
as §1

For assay [15], the system named is RXRa homodimer (NR concentration 180 nM). In short, it runs like this:
as §1

Assay [16] deals with THRa:RXRa (NR concentration 90 nM, RXRa partner concentration 90 nM). In short, it runs like this:
as §1

The subject of assay [17] is THRa homodimer (NR concentration 90 nM). Put shortly:
as §1

Assay [18] has as its system VDR homodimer (NR concentration 270 nM). Put shortly: as §1

As to CCTAGCGGGCCAGGGTCACTCAAGCATTTCGCTT, the PBM binding z-score in [1] was -0.418; in assay [2] it was 0.39; in assay [3], -1.58; in assay [4], -1.58; in assay [5], 0.563; in assay [6], 2.61. The PBM binding z-score in assay [7] is -0.612; in [8] it was 3.38; in assay [9], -0.206; in assay [10], 2.53; in [11], 2.48; in assay [12] it was 3.06. Moreover, the PBM binding z-score was 2.4 in assay [13]; -0.0113 in assay [14]; 3.72 in [15]; 2.72 in assay [16]; 1.19 in [17]; 1.28 in assay [18].

With CGAACTAGGTCATTCAGGACAGTGAATACATTGA, the PBM binding z-score in [1] was found to be 8.1; in assay [2] it was 7.91; in [3] it was 2.05; in [4], 1.68; in assay [5], 1.19; in assay [6], 2.04. For the same sequence, the PBM binding z-score in assay [7] worked out at 1.68; in assay [8] it was 2.17; in assay [9], 0.688; in assay [10], 3.61; in assay [11], 2.72; in assay [12], 3.7. The PBM binding z-score was 4.69 in assay [13]; 2.77 in [14]; 2.8 in assay [15]; 3.63 in assay [16]; 2.13 in [17]; 2.27 in assay [18].

Regarding CTCGAAAGGTCGTGCTCAGTTGAGTATACCAAAC, the PBM binding z-score worked out at 0.724 in assay [1]; 1.41 in assay [2]; 0.908 in assay [3]; 0.182 in assay [4]; 1.01 in assay [5]; 3.56 in [6]. Moreover, the PBM binding z-score worked out at 0.333 in assay [7]; 3.85 in assay [8]; 0.101 in [9]; 3.85 in assay [10]; 2.57 in [11]; 4.35 in [12]. Moreover, the PBM binding z-score in assay [13] is 3.63; in [14] it was 1.71; in [15], 4.77; in assay [16], 2.66; in [17], 0.251; in assay [18], 0.971.

With AGAAAGAGGGCAATGAGTTGATAGCACGGGTGGC, the PBM binding z-score in assay [1] worked out at 2.75; in assay [2], 1.6; in [3] it was 0.0853; in assay [4], 0.306; in assay [5] it was 0.658; in [6], 1.84. Also, the PBM binding z-score in assay [7] stood at 4.38; in assay [8], 0.758; in assay [9] it was 0.0375; in assay [10] it was 2.46; in assay [11], 1.65; in assay [12], 1.64. The PBM binding z-score in assay [13] was 2.08; in assay [14], 1.7; in assay [15], 1.07; in assay [16], 0.681; in assay [17] it was -0.101; in assay [18], 3.05.

In the case of CCTTACGGGTCATGAGGTTATAGCACGACGAGCG, the PBM binding z-score amounted to 3.29 in [1]; 4.22 in [2]; 1.38 in assay [3]; 0.99 in [4]; 3.37 in [5]; 4.44 in assay [6]. In addition, the PBM binding z-score in assay [7] came to 0.345; in assay [8], 5.82; in assay [9] it was 1.27; in assay [10], 4.11; in assay [11], 3.4; in assay [12], 5.79. In addition, the PBM binding z-score was 4.57 in [13]; 1.85 in assay [14]; 6.48 in [15]; 3.62 in [16]; 0.938 in assay [17]; 1.91 in assay [18].

Take TATCCTAGGTCATTGGGCCAGTATAGTACGCATC: the PBM binding z-score came to 4.13 in assay [1]; 5.49 in assay [2]; 1.68 in [3]; 3.21 in [4]; 2.35 in assay [5]; 2.21 in assay [6]. The PBM binding z-score was determined as 0.746 in [7]; 2.96 in [8]; 0.931 in [9]; 3.98 in assay [10]; 3.29 in assay [11]; 4.22 in [12]. In addition, the PBM binding z-score in [13] is 4.55; in assay [14], 2.33; in assay [15], 3.37; in assay [16], 3.25; in assay [17], 1.52; in [18], 1.65.

Regarding CCGTCTGGGGCAGAAAGGTTACCATACCATCCGG, the PBM binding z-score in [1] is 0.505; in assay [2], 0.764; in [3], -1.18; in [4] it was -1.86; in assay [5] it was 0.553; in [6], 0.821. Moreover, the PBM binding z-score in [7] was -0.115; in [8] it was 1.51; in [9] it was -0.0366; in [10], 1.54; in assay [11], 2.03; in assay [12], 1.36. Moreover, the PBM binding z-score was 0.979 in [13]; -0.795 in assay [14]; 1.37 in [15]; 0.782 in assay [16]; -0.335 in [17]; -0.377 in assay [18].

Take CCTTACGGGTTACTGACAGGTTATAGCATTTGGA: the PBM binding z-score in assay [1] was 1.04; in assay [2] it was 0.57; in [3] it was -0.172; in [4] it was -0.367; in assay [5], 1.21; in assay [6] it was 0.825. Also, the PBM binding z-score in assay [7] came to 0.22; in assay [8], 1.51; in assay [9] it was 0.545; in [10], 0.924; in assay [11], 0.885; in assay [12] it was 2.22. For the same sequence, the PBM binding z-score in [13] was 0.806; in [14] it was 0.177; in [15] it was 1.54; in assay [16] it was 1.11; in assay [17] it was -0.00572; in assay [18], 0.261.

For the origin of these results see the supplement of paper PMC6555819.
